In PubChem BioAssay:
The source made the active and inactive calls.

What was measured:
[1] = small molecules captured by biotinylated probe aFSTL3 – biochemical, small-molecule microarray, fluorescence 635/667, stem cell growth factor project, primary screen (AID 1064); details: higher = more signal;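 also: measures binding of the biotinylated anti-FSTL3 antibody to printed compounds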
[2] = binders from COS7 lysate, DM2A8 probe, primary screen, torsin A project, cell lysate, small-molecule microarray, fluorescence 635/667 (AID 1065); details: higher = more signal, COS7 lysate expressing mutant human TOR1A
[3] = small molecules captured by biotinylated probe aFGF2 – biochemical, small-molecule microarray, fluorescence 635/667, stem cell growth factor project, primary screen (AID 1067); details: higher = more signal;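 also: measures binding of biotinylated aFGF2 protein to printed compounds on slides; z-score merges feature fluorescence and signal-to-noise across triplicate slides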
[4] = small molecules captured by biotinylated probe aFGF10 – biochemical, small-molecule microarray, fluorescence 635/667, stem cell growth factor project, primary screen (AID 1071); details: higher = more signal;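 also: score merges 667 nm spot intensity and signal to noise from triplicate slides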
[5] = molecular target: Neurogenic locus notch homolog protein 2 (Homo sapiens) (UniProt Q04721); test: small molecules binding Notch2 protein – biochemical, small-molecule microarray, 635 nm fluorescence, stem cell growth factors, primary screen (AID 1073); details: higher = more signal
[6] = molecular target: Pro-neuregulin-1, membrane-bound isoform (Homo sapiens) (UniProt Q02297); test: small molecules binding neuregulin-1 protein – biochemical, small-molecule microarray, fluorescence 635/667, psychiatric disease protein project, primary screen (AID 1075); details: NRG1 binding, 635 nm fluorescence, higher = more signal;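 also: score combines 667 nm spot fluorescence with signal to noise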
[7] = system: Neuregulin-1 EGF-like domain; test: small molecules binding NRG1 EGF domain – biochemical, small-molecule microarray, 635 nm fluorescence, primary screen (AID 1081); details: higher = more signal;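 also: binding of the protein to compounds printed on small-molecule microarray slides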
[8] = FRG1 expression reporter modulators in myotubes – cell-based, C2C12 myotubes, firefly/Renilla luciferase, luminescence, FRG1 inhibition for FSHD, primary screen (AID 1084); details: FRG1 promoter luciferase, higher = more signal, called active from +8 up or from −8 down
[9] = small molecules captured by biotinylated probe aFST – biochemical, small-molecule microarray, fluorescence 635/667, stem cell growth factor project, primary screen (AID 1086); details: higher = more signal;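 also: score merges 667 nm fluorescence with signal-to-noise of each printed compound spot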
[10] = binders of probe aHhip on microarray, primary screen, stem cell growth factor project, biochemical, small-molecule microarray, fluorescence 635/667 (AID 1087); details: higher = more signal;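 also: score merges spot fluorescence at 667nm with spot signal to noise ratio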
[11] = system: PRMT1 (protein arginine N-methyltransferase 1); test: small molecules binding arginine methyltransferase PRMT1 – biochemical, small-molecule microarray, 635 nm fluorescence, primary screen (AID 1088); details: higher = more signal;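 also: binding of Prmt1 protein to compounds spotted on small-molecule microarray slides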
[12] = growth effects on S. cerevisiae YJM789 – YJM789 clinical isolate, OD600, 24 h, basal, primary screen (AID 1089); details: higher = more signal, called active from +8 up or from −8 down;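 also: growth of clinical yeast isolate S. cerevisiae YJM 789 seeded 1000 cells per well; test concentration not given here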
[13] = S. pombe growth modifiers, basal conditions – strain 972, OD600, 24 h, no modulator, primary screen (AID 1090);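 also: basal condition with compound alone and no growth modifier present; test concentration not given here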; details: S. pombe 972 growth, higher = more signal, called active from +8 up or from −8 down
[14] = budding yeast growth modifiers under rapamycin – strain BY4716, OD600, 96 h, primary screen (AID 1091); also: test concentration not given here; details: S. cerevisiae BY4716 + rapamycin, higher = more signal, called active from +8 up or from −8 down
[15] = molecular target: Torsin-1A-interacting protein 2 (Homo sapiens) (UniProt Q8NFQ8); test: small molecules binding lysate-expressed LULL1 – cell lysate, human LULL1 lysate, 635/667 nm fluorescence, primary screen (AID 1092); details: small-molecule microarray, hLULL1 lysate binding, 635 nm fluorescence; higher = more signal;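 also: probe is lysate of COS7 cells overexpressing human LULL1; score merges per-feature 667 nm fluorescence with signal-to-noise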
[16] = optical density change of DRC41 E. coli – strain DRC41, OD650, 24 h, E. coli filamentation project, primary screen (AID 1093);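 also: MC1000 strain lacking acrAB efflux and sulA so SOS filamentation is blocked; test concentration not given here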; details: E. coli DRC41 growth, higher = more signal, called active from +8 up or from −8 down
[17] = probe aLefty2 binding to arrayed compounds – biochemical, biotinylated probe, 635/667 nm fluorescence, primary screen (AID 1094); details: small-molecule microarray, higher = more signal;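 also: score merges spot fluorescence near 667 nm with spot signal-to-noise ratio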
[18] = system: Noggin (protein binding on small-molecule microarray); test: small molecules binding Noggin protein – biochemical, 635/667 nm fluorescence, primary screen (AID 1095); details: 635 nm fluorescence, higher = more signal;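 also: score merges 667 nm feature fluorescence with signal to noise over triplicate slides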
[19] = molecular target: Neurogenic locus notch homolog protein 3 (Homo sapiens) (UniProt Q9UM47); test: small molecules binding NOTCH3 protein – biochemical, 635/667 nm fluorescence, primary screen (AID 1096); details: small-molecule microarray, 635 nm fluorescence, higher = more signal
[20] = probe aEGFR binding to arrayed compounds – biochemical, biotinylated probe, 635/667 nm fluorescence, primary screen (AID 1097); details: small-molecule microarray, higher = more signal;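 also: probe is a biotinylated anti-EGFR antibody binding compounds printed on slides; score combines fluorescence near 667 nm and signal to noise of each spot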

Neurogenic locus notch homolog protein 2 (Homo sapiens), sequence (Q04721 whole entry, looked up, canonical isoform): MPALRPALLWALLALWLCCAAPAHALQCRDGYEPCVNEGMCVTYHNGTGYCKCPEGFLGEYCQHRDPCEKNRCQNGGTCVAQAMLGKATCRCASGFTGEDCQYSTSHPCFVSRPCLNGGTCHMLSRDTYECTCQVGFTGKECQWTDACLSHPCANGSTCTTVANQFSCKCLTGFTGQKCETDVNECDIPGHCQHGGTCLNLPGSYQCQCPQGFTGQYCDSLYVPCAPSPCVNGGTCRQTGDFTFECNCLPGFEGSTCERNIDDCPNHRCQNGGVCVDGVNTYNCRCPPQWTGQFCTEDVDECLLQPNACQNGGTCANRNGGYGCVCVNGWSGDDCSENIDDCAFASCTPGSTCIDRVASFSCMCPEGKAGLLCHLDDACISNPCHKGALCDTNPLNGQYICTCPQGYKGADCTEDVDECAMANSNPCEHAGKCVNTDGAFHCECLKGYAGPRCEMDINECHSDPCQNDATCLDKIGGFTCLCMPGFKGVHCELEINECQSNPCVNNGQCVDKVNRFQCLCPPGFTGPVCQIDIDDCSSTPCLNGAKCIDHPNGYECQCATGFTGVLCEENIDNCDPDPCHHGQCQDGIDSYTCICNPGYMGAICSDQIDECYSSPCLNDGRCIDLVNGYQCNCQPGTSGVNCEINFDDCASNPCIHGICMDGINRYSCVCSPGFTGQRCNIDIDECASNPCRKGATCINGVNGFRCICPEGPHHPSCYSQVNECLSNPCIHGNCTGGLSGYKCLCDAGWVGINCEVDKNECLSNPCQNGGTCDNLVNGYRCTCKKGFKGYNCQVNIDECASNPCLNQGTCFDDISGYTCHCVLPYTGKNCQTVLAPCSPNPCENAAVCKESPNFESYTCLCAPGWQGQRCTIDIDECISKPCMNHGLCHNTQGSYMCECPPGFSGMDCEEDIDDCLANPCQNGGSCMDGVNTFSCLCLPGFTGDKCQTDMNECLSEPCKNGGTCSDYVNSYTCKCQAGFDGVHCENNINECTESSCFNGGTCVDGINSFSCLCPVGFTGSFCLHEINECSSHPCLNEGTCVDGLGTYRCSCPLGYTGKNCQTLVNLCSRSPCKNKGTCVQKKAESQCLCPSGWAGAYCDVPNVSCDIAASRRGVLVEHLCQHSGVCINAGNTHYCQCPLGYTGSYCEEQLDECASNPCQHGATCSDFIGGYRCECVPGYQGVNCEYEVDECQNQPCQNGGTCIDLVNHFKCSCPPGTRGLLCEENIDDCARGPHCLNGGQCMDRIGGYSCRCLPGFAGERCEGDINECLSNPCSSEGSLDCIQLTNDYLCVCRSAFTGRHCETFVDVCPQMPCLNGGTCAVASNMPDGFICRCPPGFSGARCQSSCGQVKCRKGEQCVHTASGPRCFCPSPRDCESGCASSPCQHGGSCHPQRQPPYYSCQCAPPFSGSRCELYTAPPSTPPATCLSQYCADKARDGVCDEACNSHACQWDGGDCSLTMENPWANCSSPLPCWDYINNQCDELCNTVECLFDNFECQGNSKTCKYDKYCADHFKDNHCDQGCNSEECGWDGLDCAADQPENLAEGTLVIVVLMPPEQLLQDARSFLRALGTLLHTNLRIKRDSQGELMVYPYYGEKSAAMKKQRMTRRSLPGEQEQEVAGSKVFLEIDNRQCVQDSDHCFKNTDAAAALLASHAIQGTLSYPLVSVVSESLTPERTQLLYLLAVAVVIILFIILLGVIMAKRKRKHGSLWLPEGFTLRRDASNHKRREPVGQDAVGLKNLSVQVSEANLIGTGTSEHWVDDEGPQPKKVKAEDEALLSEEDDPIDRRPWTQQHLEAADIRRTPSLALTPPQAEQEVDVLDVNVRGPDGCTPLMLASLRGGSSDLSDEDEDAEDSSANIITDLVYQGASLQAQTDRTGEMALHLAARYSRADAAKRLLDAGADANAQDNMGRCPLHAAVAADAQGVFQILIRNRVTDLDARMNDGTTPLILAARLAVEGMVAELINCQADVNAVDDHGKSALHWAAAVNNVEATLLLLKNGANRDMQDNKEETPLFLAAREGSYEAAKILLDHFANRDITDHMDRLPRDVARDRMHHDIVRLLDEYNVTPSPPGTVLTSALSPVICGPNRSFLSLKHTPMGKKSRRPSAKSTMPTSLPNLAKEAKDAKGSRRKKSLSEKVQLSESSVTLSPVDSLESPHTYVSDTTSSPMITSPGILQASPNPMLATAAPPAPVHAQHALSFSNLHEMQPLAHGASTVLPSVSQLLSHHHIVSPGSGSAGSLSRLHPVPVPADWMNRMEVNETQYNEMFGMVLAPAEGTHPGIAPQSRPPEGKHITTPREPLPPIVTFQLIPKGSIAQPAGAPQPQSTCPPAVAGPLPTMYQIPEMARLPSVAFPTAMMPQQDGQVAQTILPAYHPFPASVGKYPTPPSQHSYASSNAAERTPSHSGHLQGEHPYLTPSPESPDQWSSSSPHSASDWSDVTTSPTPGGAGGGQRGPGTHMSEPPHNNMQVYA
Pro-neuregulin-1, membrane-bound isoform (Homo sapiens), sequence (Q02297 whole entry, looked up, the tested form may be a part, canonical isoform): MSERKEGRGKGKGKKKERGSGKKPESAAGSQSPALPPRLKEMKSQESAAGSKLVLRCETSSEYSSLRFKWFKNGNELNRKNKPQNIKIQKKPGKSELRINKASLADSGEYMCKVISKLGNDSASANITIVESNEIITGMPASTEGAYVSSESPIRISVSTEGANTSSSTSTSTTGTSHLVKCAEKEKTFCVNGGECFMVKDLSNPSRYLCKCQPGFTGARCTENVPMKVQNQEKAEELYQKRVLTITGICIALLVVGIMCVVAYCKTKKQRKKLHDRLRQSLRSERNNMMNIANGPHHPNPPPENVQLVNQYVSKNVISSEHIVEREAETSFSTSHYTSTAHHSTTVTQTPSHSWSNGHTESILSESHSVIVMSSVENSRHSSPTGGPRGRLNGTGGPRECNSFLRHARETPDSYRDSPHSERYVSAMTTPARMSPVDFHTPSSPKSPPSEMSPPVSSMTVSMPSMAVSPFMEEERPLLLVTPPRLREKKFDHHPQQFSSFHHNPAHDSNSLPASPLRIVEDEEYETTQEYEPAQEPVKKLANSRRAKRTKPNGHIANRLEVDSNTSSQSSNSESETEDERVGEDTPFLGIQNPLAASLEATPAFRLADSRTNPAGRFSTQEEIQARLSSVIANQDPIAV
Torsin-1A-interacting protein 2 (Homo sapiens), sequence (Q8NFQ8 whole entry, looked up): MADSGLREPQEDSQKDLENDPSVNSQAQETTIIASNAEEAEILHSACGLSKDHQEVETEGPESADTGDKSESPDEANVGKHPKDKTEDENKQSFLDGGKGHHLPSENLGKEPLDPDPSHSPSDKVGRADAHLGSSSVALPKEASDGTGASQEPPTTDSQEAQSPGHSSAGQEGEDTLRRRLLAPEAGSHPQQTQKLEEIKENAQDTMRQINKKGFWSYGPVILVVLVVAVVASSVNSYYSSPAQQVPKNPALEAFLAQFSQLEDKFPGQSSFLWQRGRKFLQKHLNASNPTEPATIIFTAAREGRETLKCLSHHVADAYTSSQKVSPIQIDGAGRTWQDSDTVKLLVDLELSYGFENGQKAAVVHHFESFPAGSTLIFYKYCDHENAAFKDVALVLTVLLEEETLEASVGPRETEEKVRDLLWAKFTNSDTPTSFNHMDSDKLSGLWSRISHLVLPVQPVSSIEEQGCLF

SMILES | composite z-score [1] | composite z-score [2] | composite z-score [3] | composite z-score [4] | composite z-score [5] | composite z-score [6] | composite z-score [7] | z-score [8] | composite z-score [9] | composite z-score [10] | composite z-score [11] | z-score [12] | z-score [13] | z-score [14] | composite z-score [15] | z-score [16] | composite z-score [17] | composite z-score [18] | composite z-score [19] | composite z-score [20]
CC(C)C(CO)N1C(=O)[C@@H]2[C@H]3C(=O)OCC=C[C@H]3OC23C=CCN(Cn2nnc4ccccc42)C(=O)[C@@H]13 (stereo not given in full) | 0.449 | -0.292 | -0.192 | -0.579 | -1.06 | -0.78 | 0.332 | -0.194 (inactive) | -0.499 | -0.137 | -0.0697 | 1.14 (inactive) | 1.13 (inactive) | 0.779 (inactive) | 0.704 | 0.701 (inactive) | -0.262 | -2.09 | -0.254 | -0.2
[N-]=[N+]=NCc1ccccc1C[C@]1(C(=O)NCCN2CCOCC2)N=C(c2ccc(OCCCO)cc2)O[C@H]1c1ccccc1 | 0.081 | 0.205 | -0.0085 | 0.713 | 0.0617 | 1.32 | 1.26 | -0.849 (inactive) | 0.632 | -0.0296 | 1.54 | -2.01 (inactive) | -0.85 (inactive) | -2.06 (inactive) | 3.22 | 0.677 (inactive) | -0.0519 | 1.88 | 0.626 | -0.0382
C=CC[C@@]1(C(=O)NCC(O)CO)N=C(c2ccc(OCCCO)cc2)O[C@@H]1c1ccccc1 (stereo not given in full) | 1.49 | 2.09 | 0.255 | 0.44 | -0.565 | 1.64 | 0.845 | -1.09 (inactive) | 0.872 | 0.108 | 1.4 | -0.646 (inactive) | -1.17 (inactive) | -1.12 (inactive) | 3.12 | 0.727 (inactive) | 0.344 | 0.315 | 0.0815 | 0.168
COC(=O)[C@@]1(Cc2ccc(OC)cc2)[C@H]2c3cc(C(=O)N(C)C)n(CCF)c3C[C@H]2CN1C(=O)c1ccccc1 | 0.999 | 0.245 | 0.0398 | 0.419 | 1.66 | 1.97 | 1.33 | -1.11 (inactive) | 0.98 | 0.31 | 0.574 | 0.215 (inactive) | 1.25 (inactive) | 0.167 (inactive) | 3.24 | -0.0418 (inactive) | 0.411 | 0.296 | 1.02 | 0.0986
COC(=O)[C@@]1(Cc2ccc(OC)cc2)[C@H]2c3cc(C(=O)N(C)C)n(Cc4cc(F)c(F)c(F)c4)c3C[C@H]2CN1C(=O)c1ccccc1 | 0.831 | -0.136 | 0.329 | 0.594 | 1.74 | 1.81 | 1.08 | 2.19 (inactive) | 1.24 | 0.987 | 0.456 | 0.725 (inactive) | 0.129 (inactive) | 4.07 (inactive) | 3.44 | -0.909 (inactive) | 0.625 | -0.217 | 1.04 | 0.58
COCCOC(=O)N1C(=O)[C@@]2(c3cc(C#CCNC(N)=O)ccc31)[C@H](c1ccc(OCCO)cc1)N1[C@H](c3ccccc3)[C@H](c3ccccc3)OC(=O)[C@H]1[C@@H]2C(=O)N1CCN(c2ncccn2)CC1 | 0.496 | 0.287 | -0.0478 | 0.748 | 1.04 | 0.37 | 0.482 | -0.0699 (inactive) | 0.974 | -0.173 | 1.43 | 1.22 (inactive) | 0.423 (inactive) | 4.72 (inactive) | 2.1 | 0.338 (inactive) | 0.456 | 1.35 | 1.1 | -0.0424
CC(C)C[C@H]1NC(=O)[C@H](C)NC(=O)[C@@]23C(=O)N[C@@H](Cc4ccccc4)C2[C@H](C)[C@@]2(C)O[C@H]2C3/C=C/C/C=C\CNC1=O (stereo not given in full) | -0.021 | 0.366 | -0.104 | -0.0496 | -0.465 | 0.0659 | 0.511 | 0.171 (inactive) | -0.521 | -0.54 | 0.653 | -1.14 (inactive) | -1.25 (inactive) | -1.07 (inactive) | 2.44 | -0.847 (inactive) | -0.27 | -0.344 | 0.0715 | -0.158
COCCOC(=O)N1C(=O)[C@@]2(c3cc(C#CC4(O)CCCCCC4)ccc31)[C@H](C(=O)N1CCN(c3ncccn3)CC1)[C@H]1C(=O)O[C@H](c3ccccc3)[C@H](c3ccccc3)N1[C@@H]2c1ccc(O)cc1 | -0.238 | 0.413 | 0.0228 | 0.806 | 0.372 | 0.438 | 1.22 | -0.617 (inactive) | -0.123 | -0.0618 | 1.47 | 1.79 (inactive) | -0.885 (inactive) | 2.83 (inactive) | 2.54 | 1.31 (inactive) | -0.172 | 0.287 | 0.546 | -0.158
O=C1N(CCS(=O)(=O)c2ccccc2)c2ccccc2[C@H]2OC(c3ccc(OCCCO)cc3)=N[C@@]12CCS(=O)(=O)c1ccccc1 | 2.15 | 0.625 | 0.415 | 0.202 | 1.5 | 1.38 | 1.36 | -0.938 (inactive) | 1.43 | 0.772 | 1.55 | 2.95 (inactive) | 2.54 (inactive) | 7.94 (inactive) | 3.1 | 0.8 (inactive) | 0.856 | 1.08 | 1.07 | 0.723
COCC(=C=CC[C@@H](O)c1ccccc1OCCO)C[C@@H](O)COCc1ccccc1 | 0.181 | 1.12 | -0.0267 | 1.06 | -0.258 | 1.68 | 1.01 | -1.11 (inactive) | 0.463 | 0.891 | 1.23 | -0.893 (inactive) | -1.68 (inactive) | -1.26 (inactive) | 2.62 | 1.73 (inactive) | 0.437 | 1.01 | -0.0082 | 0.0017
